# Reference: PubChem BioAssay (NCI)
# Compounds without any hit were thinned out: in the full panel of roughly 83,000, 20% have a hit.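 Treatment: one concentration, 48 hours, 96-well format. Scoring: percent growth, with anything below 10 considered active.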 Unmarked numbers belong to inactive results. Active and inactive are the calls of the source.
# Tested on: NCI-H23 lung
# Assay: NCI-60 one-dose screen, 48 h (100 = growth as untreated, 0 = no growth, -100 = all killed)
# Conditions: 10 µM unless noted
# Description: Growth inhibition of the NCI-H23 human Non-Small Cell Lung tumor cell line is measured as a screen for anti-cancer activity. Cells are grown in 96 well plates and exposed to the test compound for 48 hours. Compounds are tested at a single concentration, which is 10^-5 M for most compounds. The reported endpoint is percent growth (GI% or GIPRCNT), where numbers from 0 - 100% represent growth inhibition, and numbers from -100% - 0 represent cell death. For example, a value of 40 represents 60% growth inhibition. A value of 0 means no net growth occurred over the course of the experiment. A value of -40 indicates 40% of cells at the beginning of the experiment died by the end of the experiment. A value of -100 means all cells are dead at the end of the experiment.
# NCI-60 Human Tumor Cell Lines Screen was performed using the standard one-dose NCI protocol, which is described in more detail at https://dtp.cancer.gov/discovery_development/nci-60/default.htm.
# Compounds with GIPRCNT values below 10 were considered active. Activity score was based on GIPRCNT using the following formula: […]
# Score is 0 for GIPRCNT values of 100 or above, 50 for GIPRCNT values of 0, and 100 for GIPRCNT values of -100.
row,SMILES,growth
1,CCSC(SCC)c1ccc(Cl)cc1,95.1%
2,COc1cc(OCc2cccc(Br)c2C)cc(OC)c1C=O,75.7%
3,N#Cc1c(-c2ccc(Cl)cc2)nc(NN2C(=O)c3ccccc3C2=O)nc1N1CCOCC1,97.2%
4,CCOC(=O)C1=C(N)Oc2c(sc3c(F)cccc23)C1c1ccc(O)cc1 (stereo not given),30.8%
5,O=C(Nc1cccc(Cl)c1)Nc1cccc(Cn2c(=O)[nH]c3ccc(Oc4ncccn4)cc3c2=O)c1,33.1%
6,CC1CCc2c(C(=O)Nc3ncc(Cc4cccc([N+](=O)[O-])c4)s3)csc2C1 (stereo not given),36.6%
7,O=C1Nc2ccc(C(=O)O)cc2/C1=N/c1nnc(Sc2ccccc2)s1,104%
8,CCCOC(=O)Nc1nc2ccc(SCC(C)C)cc2s1,46.4%
9,CCCn1cc2c(=O)nc3sc(Cc4ccccc4)c(C)n3c2n1,103%
10,Cn1c(=O)c2nc(/C=C/c3ccccc3)c(=O)[nH]c2n(C)c1=S,100%
11,Cn1cc(-c2csc(-c3c[nH]c4ccccc34)n2)c2cnccc21,85.5%
12,CCn1c(SCC(=O)N/N=C(\C)c2ccc(Cl)cc2)nc2c1c(=O)n(C)c(=O)n2C,102%
13,CCO/C=N/C1=C(C#N)C(c2ccc(Cl)cc2)c2sc3c(F)cccc3c2O1 (stereo not given),76.2%
14,CSc1nnc(-c2cc3c([nH]c4ccccc43)c(-c3cccc(O)c3)n2)n1-c1ccccc1,55.1%
15,CCN(CC)CCCCCNc1cc(OC(=O)c2ccc(Cl)cc2)cc2cccnc12,93.9%
16,CCC(C)(C)C(=O)O[C@H]1C[C@@H](C)C=C2C=C[C@H](C)[C@H](CC[C@@H]3CC(SCCN)CC(=O)O3)[C@H]21 (stereo not given in full),98.2%
17,CCOC(=O)c1cc2c(n1Cc1cc(OC)c(OC)c(OC)c1)-c1nc(N)sc1CCC2,62.9%
18,Clc1ccc2c(c1)C(c1c[nH]c3ccccc13)(c1c[nH]c3ccccc13)CCO2,93.5%
19,Cc1cn(-c2cc(NC(=O)c3cccc(C#Cc4cccc5[nH]nc(N)c45)c3)cc(C(F)(F)F)c2)cn1,37.1%
20,Fc1cnccc1C1CC(c2ccc(N3CCNCC3)cc2)=NN1 (stereo not given),83.8%

row,SMILES,growth
1,N#Cc1ccc(O)c(C2=NCC(c3cccc(Oc4ccccc4)c3)O2)c1 (stereo not given),41.1%
2,Cc1ccc2c(c1)=C/C(=C\c1cc(-c3ccccc3)oc1O)C(=O)N=2,95.3%
3,O=S(=O)(NCCNc1nccc(-c2c(-c3ccc(F)c(O)c3)nc3sccn23)n1)c1ccc(O)cc1,54.6%
4,O=C(N/N=C/c1c(Cl)cccc1Cl)c1cccnc1Nc1cccc(C(F)(F)F)c1,44.3%
5,C#CCOc1ccc2ncnc(Nc3ccc(NC(=O)C=C)cc3)c2c1,2.09% (active)
6,COc1cc(-c2nc3sccn3c2-c2ccnc(NCCNS(=O)(=O)c3ccccc3)n2)ccc1F,67.6%
7,COc1cc2c(c(OC)c1OC)CCC(c1cccc(C(=O)Nc3cccc(Cl)c3)c1)O2 (stereo not given),85.8%
8,NC(=O)CSc1oc(-c2ccccc2)nc1S(=O)(=O)c1ccc(Br)cc1,79.8%
9,C=C(C)[C@@H]1CCC[C@]2(COS(=O)(=O)c3ccc(C)cc3)CC[C@]3(C)[C@@H](CC[C@@H]4[C@@]5(C)CCCNC(C)(C)[C@@H]5CC[C@]43C)[C@@H]12,25.7%
10,CCN1C(=S)N(c2ccccc2)C2NC(=S)N(/N=C/C=C/c3ccccc3OC)C21 (stereo not given),32.7%
11,Clc1ccc2c(NC3CCC(N4CCOCC4)CC3)ccnc2c1 (stereo not given),62.2%
12,CN(C)CC1CCC(CN(C)C)C1=O (stereo not given),114%
13,CCN1C(=O)N(CC)C2C1NN=c1s/c(=C\c3ccccc3F)c(=O)n12 (stereo not given),31.9%
14,COc1cccc(CNc2ccc3ncnc(Nc4ccc(F)c(Cl)c4)c3c2)c1,69.6%
15,Oc1c(Br)cc(Br)c2ccc(Cn3cc(-c4ccccc4C(F)(F)F)nn3)nc12,106%
16,COc1ccc2cc1Oc1ccc(cc1)C[C@H]1c3c(cc4c(c3Oc3cc5c(cc3OC)CCN(C)[C@@H]5C2)OCO4)CCN1C,75.9%
17,CCCCCN1C(=O)/C(=c2\sc3n(c2=O)C2C(NN=3)N(CC)C(=O)N2CC)c2ccccc21 (stereo not given),12.1%
18,CCOc1ccc(NC(=O)CSc2oc(-c3ccccc3)nc2S(=O)(=O)c2ccc(C)cc2)cc1,67.4%
19,Nc1c(C(=O)Nc2ccccc2C(F)(F)F)sc2nc3c(cc12)CCC3,95.7%
20,c1ccc(Cn2cc3c(c2)-c2oncc2CC3)cc1,46.6%
